Each structure is given as a SMILES string. Results filed as inconclusive are left out. Values without a mark were called inactive. Calls of active or inactive are those of the source. Calls follow the shape of the dose curve; as a rule, active = well fitted activation curve with a large enough effect; inconclusive = small, poorly fitted or top-dose-only effect; inactive = no such curve, though single readings can be large or run the other way.
Potency is read from the fitted curve at half-maximal effect.

A short description of the assay: qHTS Assay for Identifying a Potential Treatment of Ataxia-Telangiectasia: Secondary assay (no NCS) hit validation.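 Also: phosphorylated KAP1 signal as a proxy for ATM-like kinase activity.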 As to activation: 0% is about no effect. The following applies: A-T patient fibroblasts, AlphaLISA, no DNA damage added, 90 min; series mostly up to 76.9 µM; activation: at the top concentration. An excerpt: NIH Chemical Genomics Center [NCGC]
NIH Molecular Libraries Probe Centers Network [MLPCN]
Assay Submitter (PI): Wei Zheng and Yosef Shiloh
Ataxia-telangiectasia (A-T) is a devastating and progressive disease for which, there is no cure. Although A-T is a multisystem disease, it is stereotyped characterized by its neurological symptoms such as truncal ataxia, due to cerebellar cortical degeneration of the Purkinje and granule cells. Other symptoms of A-T are telangiectasias (dilated blood vessels), primary immunodeficiency, marked sensitivity to ionizing radiation (IR), chromosomal instability and predisposition to cancer.
The underlying genetic cause of A-T is null mutations in the ATM (A-T mutated) gene. ATM is a nuclear serine/threonine kinase that functions as a master regulator of the cellular responses to double strand breaks (DSBs) in the DNA. Upon activation by DSBs, ATM phosphorylates a plethora of downstream targets, including KAP-1 on […]. KAP-1 phosphorylation occurs shortly in response to DSBs and mediates global chromatin relaxation, which facilitates DSB repair. To screen for small molecules that will compensate for the loss of ATM in cells derived from A-T patients, we monitored KAP-1 phosphorylation as a readout for ATM-like activity using an AlphaLISA assay. This secondary assay omits NCS, which creates double-stranded DNA breaks.
Step,Parameter,Value,Description
1. Cell Plating, 3 ul, 500 cells/well in OPTI-MEM, 1% FBS, 1% Pen/Strep
3. Library compounds, 23 nl, 76.7 - 0.61uM dilution series final concentration
4. Incubation, 60 min, 37C, 5% CO2, 95% humidity
6. Incubation, 30 min, 37C, 5% CO2, 95% humidity
7. Reagent, 1 ul, Premixed detection reagents and lysis buffer
8. Reagent, 1 ul, 0.6% Antifoam A
9. Incubation, 6 hr, 25C, 95% humidity
10. Readout, EnVision, EnVision plate reader. AlphaScreen 1536-well protocol
Cells were plated using medium-binding white solid-bottom tissue culture treated Kalypsys plates. Multidrop dispense of 3 uL of F2112 (hTERT immortalized A-T patient fibroblast cells). Detection reagent and lysis buffer was 3.75nM Rab-a-pKAP1 antibody bound to 75 ng/ul AlphaScreen SA donor bead, 3.75 nM Biot-M-a-KAP1 antibody bound to AlphaLISA protein A acceptor bead, 0.5x protease inhibitor cocktail and 0.25x PerkinElmer lysis buffer. EnVision protocol for 1536-well AlphaScreen read (30ms excitation, 100ms read), about 10 min/plate.
As for `CN1CCCC(C(O)(c2ccccc2)c2ccccc2)C1` (stereo not drawn), the “activation” value is 18.6%.
For `CCN(CC)S(=O)(=O)c1cccc(N=Nc2c(O)n(CC)c(=S)n(CC)c2=O)c1`, the Potency was 18.4 µM (active).
For `CCc1ccc(N2C(=O)NC(=O)/C(=C\C=C\c3ccco3)C2=O)cc1`, the “activation” value is -11%.
As for `Cc1ccc(C)c(NP(=O)(Oc2ccccc2)Oc2ccccc2)c1`, the “activation” value is 13.9%.
On the same count and under the same terms, then `CN1CCN(c2ccc([N+](=O)[O-])c3no[n+]([O-])c23)CC1`, with 3.23%.
For `COC(=O)C1=C(c2ccc(OCc3ccccc3)cc2)C[C@@H]2CC[C@H]1N2C(=O)NCc1cccc(C(F)(F)F)c1`, the Potency is 4.12 µM (active).
`CC1(C)C[C@H]2C=C(C=O)[C@]3(C=O)C[C@]3(C)[C@H]2C1`: the “activation” value is -1.69%.
On to `CCN(CC)S(=O)(=O)c1ccc(C(=O)NC2CN3CCC2CC3)cc1` (stereo not drawn), for which the “activation” value was -4.35%.
Same read-out and setting: then `Cc1ccc(-n2c(O)c(C=NCC3CCCO3)c(=O)[nH]c2=O)c(C)c1` (stereo not drawn), with 12.2%; and `Cc1cccc(N2C(=O)NC(=O)/C(=C\C=C\c3ccco3)C2=O)c1`, with 0%; and `CCN1C(=O)N(CC)C(=O)C2(Cc3ccccc3N3CCN(c4ccccc4)CC32)C1=O` (stereo not drawn), with -9.68%.
The same measure, in the same setting: then `Cc1nc2ccccc2c(=O)n1-c1ccc(F)cc1F`, with 33.3%.
As for `CCCCC(=O)N/N=C/c1c(O)n(CCC2=CCCCC2)c(=O)[nH]c1=O`, the Potency is 14.6 µM (active).
With `O=C1Nc2ccccc2C1Cc1nc2ccccc2c(=O)n1-c1ccccc1` (stereo not drawn), the “activation” value is 16.9%.
Same read-out and setting: then `Cc1cc(O)c2c(c1)C(=O)C13C(=C2O)C(=O)[C@H]2[C@@H](O)[C@@H]1[C@H]1[C@H](O)[C@@H]3C(=O)C3=C(O)c4c(O)cc(C)cc4C(=O)C312` (stereo partly drawn), with 10.8%.
As to `S=c1[nH]nc(Cn2c(-c3ccccn3)nc3ccccc32)n1-c1ccc2c(c1)OCCO2`, the Potency was 41.2 µM (active).
Take `C/C=C/c1ccc2c(c1)OCO2`: the “activation” value was 58.1%.
The same measure, in the same setting: then `CC(C)c1ccc(-n2c(O)c(C=NC(CCS(C)=O)C(=O)O)c(=O)[nH]c2=S)cc1` (stereo not drawn), with -11.9%.

(Values after PubChem BioAssay AID493201 (National Center for Advancing Translational Sciences (NCATS), 2011).)
